# NS1 function inh = blocks influenza NS1 protein function; Potency, µM (doses to about 46.1 µM), for the others: top-dose activity, positive = more growth; 270,000 compounds, 0.4% hits; AID 2326; note: potency is the fitted concentration of half-maximal effect; actives are rising curves; nearly all actives have a fitted effect of over 50% in size
#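 In this qHTS, NS1 from influenza A is expressed in budding yeast, where it slows growth. Cells are switched from glucose to 2% galactose medium (pH 6.0, -URA), treated with compound, and growth recovery is read at OD600.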
# Pf growth 48h = P. falciparum growth inhibition at 48 hours (one generation); P. falciparum luciferase growth in erythrocytes, 48 h; Potency, µM (top dose mostly 28.7 µM), for the others: top-dose activity change, negative = inhibition, hits mostly inhibitors; 310,000 compounds, 5.9% hits; AID 504832; active = well fitted inhibition curve with a large enough effect; inconclusive = small, poorly fitted or top-dose-only effect, or another doubt; inactive = no such curve, though single readings can be large or run the other way; note: potency is the fitted concentration of half-maximal effect; % is set by controls: 0 for no effect and ±100 for the full control effect
#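 Firefly luciferase activity from engineered P. falciparum reports growth; inhibitors lower the luminescent signal. Cultures contained 2% hematocrit erythrocytes at 0.1% final parasitemia.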
# CHX counter = counter-screen hit for Shiga toxin inhibitors, cycloheximide | max response, % | AID 2314 | 300,000 compounds, 12% hits | cell reporter, cycloheximide protein synthesis inhibition counterscreen; in the data active = max response mostly above about 13%, no sharp cut-off; inactive = mostly below about 14%; note: read at 38.3 µM for the half of the compounds with a filed dose; 0% is about no effect
# Shiga inhibitor = inhibitors of Shiga toxin in Vero cells | Vero cells, Shiga toxin protein synthesis inhibition reporter | inhibition, % at 38.7 µM | 290,000 compounds, 9.2% hits | AID 2315; in the data active = inhibition mostly above about 28%, no sharp cut-off; inactive = mostly below about 43%; note: 0% is about no effect
# SARS PLpro yeast = blocks SARS-CoV papain-like protease in a yeast assay | S. cerevisiae expressing SARS-CoV PLpro, growth rescue | Potency, µM (highest dose often 32.9 µM), for the others: at the highest dose activity, positive = growth rescue, most hits filed as activators | 330,000 compounds, 0.19% hits | AID 485353; note: potency is the fitted concentration of half-maximal effect; 0% is about no effect; nearly all actives have a fitted effect of over 55% in size
# Pf growth 96h = inhibits malaria parasite growth, 96 h. P. falciparum luciferase reporter growth, 96 h. Potency, µM (series often up to 28.7 µM), inactives show at the highest dose activity change, negative = inhibition, usual class: inhibitors. 320,000 compounds, 6.9% hits. AID 504834; active = well fitted inhibition curve with a large enough effect; inconclusive = small, poorly fitted or top-dose-only effect, or another doubt; inactive = no such curve, though single readings can be large or run the other way; note: potency is the fitted concentration of half-maximal effect; % is set by controls: 0 for no effect and ±100 for the full control effect
#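 Two-generation exposure (96 h) targets delayed-death phenotype. Reporter parasites carrying integrated firefly luciferase, in red cells at 2% hematocrit and 0.05% parasitemia final, kept at 37 C, 5% CO2; luminescence loss indicates inhibition.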
# Starred values were filed as active, the others as inactive; ? = inconclusive; · = no result shown. Compounds with a hit are over-represented: about 21% of the library has one in this group of screens. Unless noted, calls come from the whole dose curve.
SMILES,NS1 function inh,Pf growth 48h,CHX counter,Shiga inhibitor,SARS PLpro yeast,Pf growth 96h
CC(Cc1ccsc1)NCc1cn[nH]c1-c1ccc(F)cc1F (configuration not stated),-6%,-16%,1,-1,0%,?
CN(C)CCCNC(=S)Nc1ccc(-c2ccccc2)cc1,0%,?,1,-5,-1%,?
CCOC(=O)c1ccc(-c2cccc(C(F)(F)F)c2)nc1C,-3%,8%,17*,37,3%,3%
O=C1c2ccccc2-c2cc([N+](=O)[O-])c([N+](=O)[O-])cc21,-38%,·,·,·,·,·
O=C(CCSCCc1ccccn1)Nc1ccc(Br)cc1F,-16%,19%,9,19,22%,15%
CC1CCC(NC(=O)COC(=O)c2cccnc2Cl)CC1 (configuration not stated),·,?,·,·,1%,13%
Cc1c(C(=O)NCCC2=CCCCC2)cccc1[N+](=O)[O-],-7%,41%,35*,94*,2%,?
O=C1Nc2ccc([N+](=O)[O-])cc2C1(O)N1CCCCCC1 (configuration not stated),4%,0%,-1,-13,-1%,57%
CCCCCCCCCCCCCCCC[N+](C)(C)CC,·,3.3µM*,·,·,·,2.6µM*
CCOc1ccc2nc(N3CCC(C(=O)Nc4nnc(CC)s4)CC3)sc2c1,2%,5%,81*,167*,-1%,-18%
Cc1cc(C)cc(NC(=O)c2c(C)nc3ccccn23)c1,-1%,-29%,11,16,0%,23%
COc1ccccc1-n1c(O)c(/C=N/N2CCCCC2)c(=O)n(-c2ccccc2OC)c1=S,-13%,-8%,14,33*,0%,18%
CCOc1cccc(=O)c2c(C)n(CC(=O)c3ccccc3)c(C)c12,17%,8.3µM*,2,-7,0%,44%
CCS(=O)(=O)N1CCC(NC(=O)C(Cc2cccc(OC)c2OC)NC(C)=O)CC1 (configuration not stated),27%,?,4,4,11%,?
CC1CN(S(=O)(=O)c2cc(C(=O)NCCC3=CCCCC3)ccc2Cl)CC(C)O1 (configuration not stated),·,10µM*,·,·,-5%,?
COc1cccc(C(=O)CSc2nc3cccnc3n2C)c1,2%,0%,3,16,-15%,-24%
O=C(Nc1ccc(Oc2cccnc2)cc1)c1ccccc1Cl,-8%,14%,27*,2,-17%,?
c1cncc(-c2cc(-c3cc(-c4cccnc4)n[nH]3)[nH]n2)c1,22%,·,·,·,·,·
COC(=O)N1C(=O)[C@](CC(C)C)(c2ccccc2)N1C(=O)OC,-14%,21%,15*,-1,-7%,94%
C=CCn1c(C)cc(C(=O)COC(=O)CNC(=O)c2ccccc2)c1C,-5%,190%,114*,11*,-1%,133%
COC(=O)CC(=O)CSc1nc(C)cc(C)c1C#N,12%,21%,-2,25,-1%,8.3µM*
Cc1ccc(NC(=S)Nc2ccc(F)cc2)cc1C,-7%,?,12,28,12%,0%
CC(C)(c1ccccc1)c1ccc(OCCn2cnc3ccccc3c2=O)cc1,6%,·,-3,8,-4%,-14%
CCCCC1CCC(C(=O)N(CC(C)C)c2c(N)n(Cc3ccccc3)c(=O)[nH]c2=O)CC1 (configuration not stated),·,?,·,·,1%,10µM*
CN1CCN(c2ccccc2NC(=O)c2ccc(OCc3ccccc3)cc2)CC1,-10%,7.4µM*,-3,-12,-3%,13µM*
COC(=O)/C(=N/Nc1ccccc1OC)N1CCCc2ccccc21,-1%,?,15,36,1%,?
COc1ccc(OCCSc2nc(N)cc(=O)[nH]2)cc1,6%,32%,0,2,-1%,17%

# High-throughput results: PubChem, National Center for Advancing Translational Sciences (NCATS)
